D2 PAM-1: potentiates the human D2 dopamine receptor allosterically | 0.23% of 360,000 active | potentiation, % (test concentration not listed) | DiscoveRx D2 beta-arrestin cells, luminescence, 90 min; 100% = 57 uM dopamine signal | P14416 | AID 624464; in the data active = potentiation above about 50%
Target sequence (P14416 whole entry, looked up): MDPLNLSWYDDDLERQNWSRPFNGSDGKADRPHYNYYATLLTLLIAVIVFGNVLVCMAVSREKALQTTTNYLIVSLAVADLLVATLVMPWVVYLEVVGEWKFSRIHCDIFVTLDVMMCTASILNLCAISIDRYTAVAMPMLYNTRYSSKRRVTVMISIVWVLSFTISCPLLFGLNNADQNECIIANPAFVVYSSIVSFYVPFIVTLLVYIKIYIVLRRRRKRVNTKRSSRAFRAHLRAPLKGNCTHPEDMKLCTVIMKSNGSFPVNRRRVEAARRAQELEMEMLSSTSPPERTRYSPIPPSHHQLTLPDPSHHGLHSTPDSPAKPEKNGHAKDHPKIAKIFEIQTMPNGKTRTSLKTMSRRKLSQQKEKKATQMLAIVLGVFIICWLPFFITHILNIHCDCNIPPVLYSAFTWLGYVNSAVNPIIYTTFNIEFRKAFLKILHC
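PathHunter D2 cells, attached overnight at 37 deg C, received compound in DMSO plus dopamine at EC20 (50 nM final) for 90 min at 37 deg C. Beta-arrestin recruitment was read as luminescence after 1 h with detection reagent at ambient temperature.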
D2 ag-1: agonists of human D2 dopamine receptor (beta-arrestin); P14416; DiscoveRx PathHunter D2 beta-arrestin, luminescence, 90 min; 100% = 57 uM dopamine signal; activation, % (concentration not given with the values); 0.084% of 360,000 active; AID 624465; in the data active = activation above about 40%
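DiscoveRx PathHunter D2 beta-arrestin cells (2,100/well) attached overnight, then compound-stimulated 90 min at 37 C in HBSS/10 mM HEPES/0.1% Tween-20 buffer; beta-galactosidase complementation read by luminescence after 1 h at ambient temperature. Dopamine 57 uM final (EC100) as control.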
D2 ag-2: D2 dopamine receptor (human) agonism; AID 485358; HEK293 T-REx D2 cells, calcium flux agonist mode; activation, % at 2 µM; 0.53% of 340,000 active;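 active = activation over 3 SD above normal in the single-dose calcium agonist read, cut at about 30% in these data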; also: 0% is about no effect
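Tetracycline-induced HEK293 T-REx cells with force-coupled D2 receptor, plated overnight at 30 C, loaded with no-wash calcium dye. After a 10 s baseline, compound was pin-added and calcium flux read kinetically for 180 s; calcium rises flagged agonists.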
D2 PAM-2: D2 dopamine receptor (human) potentiation | P14416 | HEK293 T-REx D2, calcium flux, EC20 dopamine potentiation | potentiation, % at 10 µM | 0.34% of 340,000 active;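 active = potentiation over 3 SD above the plate norm, cut at about 30% in these data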; also: 0% is about no effect
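Potentiation of an EC20 dopamine calcium response measured kinetically over 180 s, after a preceding 180 s compound-only read flagging agonists. Cells: inducible Hek293 Trex D2 line, 4000/well, cultured overnight at 30 C before dye loading.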
D2 antag: antagonizes the human D2 dopamine receptor | inhibition, % at 10 µM | 2% of 340,000 active | P14416 | HEK293 TREx D2 cells, calcium flux, dopamine EC80; in the data active = inhibition above about 30%; inactive = below that, where a call was filed; also: 0% is about no effect
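Tetracycline-induced HEK293 T-REx cells expressing D2 force-coupled to calcium signalling were dye-loaded, exposed to compound for 180 s, then challenged with an EC80 of dopamine; calcium flux was followed kinetically for a further 180 s.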
Starred values were filed as active, the others as inactive; ? = inconclusive; / = no result given. This is a sample that favours compounds with a hit; in the whole collection about 2.4% have one here.

SMILES	D2 PAM-1	D2 ag-1	D2 ag-2	D2 PAM-2	D2 antag
CCOc1ccc(NC(=O)C2(c3cccs3)CCOCC2)cc1	/	/	0.7	0.0	/
Cc1ccc(S(=O)(=O)c2cc3c(=O)n4ccccc4nc3n(C)c2=N)cc1C	-3.1	-3.0	-0.3	36.4*	3.6
O=c1c(-c2cc(-c3ccc(F)cc3)nc3c2COc2ccc(Cl)cc2-3)coc2ccc(F)cc12	/	/	0.3	4.8	/
O=C(CC1SC(N2CCCCC2)=NC1=O)Nc1ccc(C(=O)O)cc1 (centres undefined)	-12.7	-3.7	0.0	-11.0	-12.9
CC(C)CCNC(=O)C1CCC(CNS(=O)(=O)c2ccc(Cl)cc2)CC1 (centres undefined)	-6.8	-2.1	-2.7	4.3	34.2*
CCOC(=O)/C=C/C(=O)OCc1csc(CC(=O)Nc2ccccc2C)n1	8.1	-6.6	0.9	-1.6	-2.1
Cc1nc2ccc(NC(=O)COc3ccccc3)cc2s1	-5.4	1.1	0.9	-0.5	3.2
Cc1nn(Cc2ccccc2)c(C)c1NC(=O)c1ccc([N+](=O)[O-])cc1[N+](=O)[O-]	88.3*	?	-0.2	-10.7	-12.2
COc1ccc(Cl)cc1S(=O)(=O)N1CCN(Cc2ccc3c(c2)OCO3)CC1	-5.8	-0.8	-0.1	-7.1	-0.5
COc1ccccc1N1CCN(Cc2nc(N)nc(Nc3ccc(C)c(Cl)c3)n2)CC1	-7.2	1.4	0.6	/	54.8*
Cc1nc(-n2nc(C)c(Cc3ccccc3Cl)c2C)sc1C(=O)N1CCCCC1C (centres undefined)	/	/	-2.0	-15.4	/
COc1ccc2c(c1)-c1nc(NC(=O)c3ccc(OC)c(Br)c3)sc1CC2	/	/	0.1	-20.2	/
COc1ccc(C(=O)Nc2ccccc2-c2nc3ccccc3s2)c(OC)c1	/	/	0.1	-5.8	/
O=C1NC2(CCOc3ccccc32)C(=O)N1CC(=O)N(Cc1ccccc1)C1CCS(=O)(=O)C1 (centres undefined)	5.3	-1.6	-0.5	23.7	40.4*
COc1cccc(CNC(=O)CN2C(=O)N(c3ccc(C)cc3C)S(=O)(=O)c3ccccc32)c1OC	/	/	1.1	-7.3	/
O=C(CCCN1CCC(C(=O)c2ccc(F)cc2)CC1)c1ccc(F)cc1	-4.5	-3.4	-3.0	-19.5	71.5*
O=C(CSc1nc2c([nH]c3ccccc32)c(=O)n1-c1cccc(Cl)c1)c1ccccc1	/	/	1.3	-2.0	/
CC(C)CCC(CCN1CCOCC1)c1ccc2c(c1)OCO2 (centres undefined)	-14.0	-0.4	0.1	2.5	30.9*
Cc1ccc(-n2nc(C(=O)N(C)c3ccccc3Cl)c3c4ccccc4n(C)c3c2=O)cc1	/	/	1.1	3.7	/
COCCCn1c(N)c(-c2nc3ccccc3n2C)c2nc3ccccc3nc21	-4.0	0.2	39.3*	-10.2	13.7
O=C1CC(=C(c2ccccc2)c2ccccc2)C(=O)N1CCCN1CCN(c2cccc(Cl)c2)CC1	-20.4	3.2	-0.9	-6.0	11.1
CC(=O)c1cccc(Nc2ncnc3c2cnn3-c2cccc(Cl)c2)c1	/	/	-0.3	11.9	/
COc1ccccc1NC(=O)c1ccc(NC(=O)c2ccco2)cc1	1.2	-3.2	0.3	-20.2	-13.8
O=c1oc(-c2ccco2)nc2ccccc12	3.2	-1.8	1.0	6.3	36.3*
COc1ccc(NC(=O)COC(=O)c2cc(OC)c(OC)cc2NC(=O)c2ccco2)cc1OC	-5.0	-1.3	0.4	17.5	57.5*
SMILES	D2 PAM-1	D2 ag-1	D2 ag-2	D2 PAM-2	D2 antag
CCCCc1cc(=O)oc2cc(C)c3c(C(C)(C)C)coc3c12	/	/	/	-5.6	/
CCOc1ccc(CN2C(=O)c3ccccc3Sc3ccc(C(=O)N4CCN(C)CC4)cc32)cc1	/	/	0.6	3.2	/
Cc1ccc(NC(=O)c2nnn(-c3ccc4c(c3)OCCO4)c2N)cc1	2.5	1.3	0.8	-13.8	60.4*
CCOC(=O)C1CCN(C(=O)Cn2nc(C)n3c(cc4c(OC)cccc43)c2=O)CC1	/	/	/	-16.0	/
O=C(NC1=NCCS1)C12CC3CC(CC(C3)C1)C2	-8.8	3.0	-0.3	-8.8	50.1*
COc1ccc(N2CCN(S(=O)(=O)c3ccc(OC)c(C(=O)N4CCCC4)c3)CC2)cc1	-12.5	-1.5	0.4	-10.1	47.5*
Cc1ccc(NC(=O)c2ncn(CCCN3CCN(c4ccccn4)CC3)n2)cc1C	-11.6	-0.1	/	/	/
O=C(Nc1ccccc1N1CCOCC1)c1cc(-c2ccco2)nc2ccccc12	16.2	2.4	-0.3	7.0	1.7
O=C(NCCCN1CCc2ccccc2C1)Nc1ccc(Br)cc1	-34.1	0.5	0.1	-18.9	30.7*
O=C(O)CCCNC(=O)/C=C/c1ccco1	-0.8	-6.2	-0.3	14.6	0.0
O=C(CCN1CCOCC1)N/N=C/c1cc(Br)cc(Br)c1O	-33.1	-8.7	0.7	-8.6	35.6*
Cc1c(Br)c([N+](=O)[O-])nn1CC(=O)NC1CCCCCC1	-5.6	-2.2	-1.6	0.7	41.5*
O=c1c2c(nc3cc(-c4ccc(Br)cc4)[nH]n13)CCCC2	-12.5	-2.2	10.5	-27.3	54.1*
COc1ccc(OC)c(CNC(=O)c2cc3ccc4cccnc4c3[nH]2)c1	/	/	0.6	5.7	/
Cc1ccc(NC(=O)CN(C)C(=O)COc2cc(F)ccc2[N+](=O)[O-])cc1	-32.6	-4.6	-0.6	-19.4	61.9*
COc1ccc(/C(N)=N/OC(=O)c2ccc3c(c2)OCO3)cc1	103.4*	?	0.5	3.6	-29.9
CCN(Cc1ccc2c(c1)OCCO2)C(=O)CN1C(=O)NC2(CCCCC2)C1=O	-3.2	-2.3	0.9	3.7	40.7*
O=C(NCCO)C1(c2ccc(Cl)cc2)CCCC1	10.6	-2.4	-0.3	3.4	32.2*
CCOC(=O)c1c(NC(C)=O)sc2c1CCN(Cc1ccccc1)C2	-8.3	-3.3	25.2	-19.2	-2.2
CCc1cc2c(SCC(=O)c3cccs3)ncnc2s1	-17.2	-3.5	0.1	0.2	33.5*
Cc1ccc(NC(=O)c2cc3nc(-c4ccc5c(c4)OCO5)cc(C(F)(F)F)n3n2)cc1Cl	/	/	-0.9	-8.8	/
CCC(=O)Nc1cccc(NC(=O)CSc2nnc(C3CC3)n2C)c1	2.4	-2.2	0.3	0.4	30.9*
COc1cccc(C(=O)O/N=C(\N)c2ccc([N+](=O)[O-])cc2)c1	136.5*	?	0.1	0.9	-6.9
CC(C)N(C(=O)CSc1nc2ccccc2n1Cc1ccccc1)C(C)C	-17.4	-5.6	-1.0	36.0*	-24.7
COc1ccc(CCNC(=O)CCCn2nc(C)c3sc4ccccc4c3c2=O)c(OC)c1	/	/	/	-2.0	/
